Results published in ChEMBL document CHEMBL3988442, “University of Dundee, Small-Polar-MMV Screening Library” (2021).
Among all 67,000 compounds or so, about 300 (0.45%) showed an effect of 50% or more. Many of the other results were omitted from the sample, so strong results are more common in it than they were.

target: Polyketide synthase Pks13 (Mycobacterium tuberculosis (strain ATCC 25618 / H37Rv)) (UniProt I6X8D2); assay: Mycobacterium tuberculosis Polyketide synthase 13 Thioesterase (PKS13); assay type: functional; parameters: scale not given: in the data most compounds retested in dose-response had high values; settings: 30 µM
Sequence (I6X8D2 whole entry): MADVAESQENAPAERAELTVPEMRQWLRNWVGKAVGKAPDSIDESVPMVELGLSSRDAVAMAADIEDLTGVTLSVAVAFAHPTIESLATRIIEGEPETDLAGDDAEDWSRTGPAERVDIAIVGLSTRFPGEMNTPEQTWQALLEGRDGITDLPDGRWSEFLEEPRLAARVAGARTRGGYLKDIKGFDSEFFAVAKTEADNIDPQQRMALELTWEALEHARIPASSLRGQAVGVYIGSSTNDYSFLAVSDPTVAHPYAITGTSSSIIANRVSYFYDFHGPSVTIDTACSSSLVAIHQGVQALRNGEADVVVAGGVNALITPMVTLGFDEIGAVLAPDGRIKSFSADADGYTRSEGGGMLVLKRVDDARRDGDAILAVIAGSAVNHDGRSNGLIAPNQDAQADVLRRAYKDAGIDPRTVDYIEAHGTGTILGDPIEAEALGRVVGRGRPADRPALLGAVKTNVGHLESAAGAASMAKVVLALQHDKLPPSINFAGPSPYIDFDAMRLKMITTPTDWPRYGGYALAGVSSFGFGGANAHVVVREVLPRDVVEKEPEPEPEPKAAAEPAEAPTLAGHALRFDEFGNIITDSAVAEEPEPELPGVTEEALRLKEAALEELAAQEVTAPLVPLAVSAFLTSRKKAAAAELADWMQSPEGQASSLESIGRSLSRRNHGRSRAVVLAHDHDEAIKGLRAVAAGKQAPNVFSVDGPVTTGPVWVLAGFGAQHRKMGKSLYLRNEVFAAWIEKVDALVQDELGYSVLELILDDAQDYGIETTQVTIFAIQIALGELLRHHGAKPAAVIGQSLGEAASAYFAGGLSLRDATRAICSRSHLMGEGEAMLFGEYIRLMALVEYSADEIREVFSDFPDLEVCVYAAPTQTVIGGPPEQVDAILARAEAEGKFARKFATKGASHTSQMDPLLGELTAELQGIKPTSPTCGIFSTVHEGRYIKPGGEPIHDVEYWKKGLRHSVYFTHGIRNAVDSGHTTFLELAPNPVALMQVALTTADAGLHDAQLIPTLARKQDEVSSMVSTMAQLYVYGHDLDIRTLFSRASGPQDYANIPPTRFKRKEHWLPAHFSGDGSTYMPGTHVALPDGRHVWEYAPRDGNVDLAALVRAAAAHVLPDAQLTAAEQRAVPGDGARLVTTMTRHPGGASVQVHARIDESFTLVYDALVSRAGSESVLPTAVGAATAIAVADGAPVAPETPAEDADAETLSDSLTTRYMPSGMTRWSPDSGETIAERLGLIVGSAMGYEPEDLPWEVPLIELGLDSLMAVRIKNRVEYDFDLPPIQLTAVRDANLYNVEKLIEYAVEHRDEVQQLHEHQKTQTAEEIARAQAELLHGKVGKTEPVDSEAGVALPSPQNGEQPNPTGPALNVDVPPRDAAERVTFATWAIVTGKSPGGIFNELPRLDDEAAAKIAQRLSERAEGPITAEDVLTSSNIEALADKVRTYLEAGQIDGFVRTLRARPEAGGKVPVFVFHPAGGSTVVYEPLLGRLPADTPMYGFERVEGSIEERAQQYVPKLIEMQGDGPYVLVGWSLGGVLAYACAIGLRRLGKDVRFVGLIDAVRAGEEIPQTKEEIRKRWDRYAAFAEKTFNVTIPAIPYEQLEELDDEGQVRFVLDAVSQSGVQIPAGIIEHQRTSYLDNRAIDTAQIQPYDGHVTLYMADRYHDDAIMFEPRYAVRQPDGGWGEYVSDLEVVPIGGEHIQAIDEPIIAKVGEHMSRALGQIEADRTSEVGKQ

SMILES | Percent Effect [%]
c1cc(CN2CCO[C@H]3[C@H](OCCN4CCCC4)CC[C@@H]32)ccn1 | -11.4
COc1cccc(N2CCN(CC(O)c3ccc(C)cc3)CC2)c1 (stereo unspecified) | -26.6
CS(=O)(=O)c1ccc(-c2cc(C3CC3)c(C#N)c(N)n2)cc1 | 62.7
CNC(=O)c1cc2c(nc1NC(C)C)CCNCC2 | 73.6
Cc1noc(C)c1CN1CC[C@H]2[C@H]1CCN2CC1CCOCC1 | 10.3
Cc1noc([C@@H]2CCO[C@@H]3CCN(Cc4cccs4)C[C@@H]32)n1 | 2.92
CC(C)Nc1nc2c(cc1C(=O)NCC1CC1)CCN(C)CC2 | 90.8
Cc1csc(CNc2nc3c(s2)c(C)nn3C)n1 | 24
Cc1cnc(N2CC[C@H]3[C@@H]2CCC(=O)N3c2ccccc2)nc1 | -48.4
Cc1cccc(-c2ccc(C(=O)NCCN(C)C3CC3)c(=O)[nH]2)c1 | -29.9
CCN(Cc1ccccc1)C(=O)c1cc(C2CCCN2C)ccn1 (stereo unspecified) | -15.7
CCc1nccn1CC(=O)N1C[C@H]2CC[C@@H]1CN(C(=O)N(C)C)C2 | -13.8
COc1ccc(CN2C[C@H](OCC3CCOCC3)[C@H]3COC[C@H]32)cc1 | -3.35
COc1ccc(CC(C)Nc2cccc(F)c2)cc1 (stereo unspecified) | 8.52
CN1C(=O)C[C@@H]2[C@@H]1CCN2C(=O)c1ccc[nH]1 | -5.06
COc1cccc(C2CCCN2C(=O)c2cc3c([nH]c2=O)CCC3)c1 (stereo unspecified) | 43.2
c1cnc(N2CCC3(CCCN(CC4CCCCC4)C3)C2)cn1 (stereo unspecified) | 66.6
COC(=O)c1sc2cccc(F)c2c1CNC(=O)C1CC1 | 1.9
O=C(CC(F)(F)F)N1C[C@H]2CN(CC3CC3)C(=O)[C@H]2C1 | -30.7
Cc1ccc(C(=O)N2CCO[C@H]3[C@H](OCC4CCOCC4)CC[C@@H]32)o1 | -6.47
CC(C)c1nc(CN2CCc3onc(-c4cccc(F)c4)c3C2)no1 | 91.2
CC(=O)N1CCCC(c2ccc(Br)cn2)C1 (stereo unspecified) | -6.19
Cc1nnsc1C(=O)N1CC[C@H](c2ccccc2)[C@@H]2[C@H]1CCCCN2C | 56.9

SMILES | Percent Effect [%]
O=C(CC1CCCC1)N1C[C@H](Oc2cccnc2)[C@H]2OCCC[C@H]21 | -7.32
CCNC(=O)NCCCn1nc2ccccn2c1=O | 0.265
CN1CCS(=O)(=O)[C@@H]2CCN(C(=O)CC(C)(C)C)CC[C@@H]21 | -26
O=C(NCCCn1nc2ccccn2c1=O)NCc1ccccc1 | 2.17
Cc1cc(-c2cnc(NC3CCCC3)nc2-c2ccco2)on1 | 27.1
Cc1cscc1C(=O)Nc1cc(CSCCO)ccn1 | 11.8
COC[C@H]1CNC(=O)[C@@H]2CCN(Cc3ccc(F)cc3)CC[C@H]12 | -30.6
Cc1noc(C)c1CCC(=O)NCC1(O)CCCN(c2ccccn2)C1 (stereo unspecified) | 9.52
CC(C)COC1CC2(CCN(C(=O)Cc3ccccn3)CC2)C1 | 0.268
O=C(C1CCOCC1)N1C[C@@H]2[C@@H](C1)OCC(=O)N2Cc1ccncc1 | -12.1
CC(=O)N1CC[C@H]2OCC[C@@H](C(=O)Nc3cccnc3C)[C@H]2C1 | 5.14
O=C1N(C2CCCCC2)C[C@H]2CN(C3CCC3)CCN12 | 5.32
CC(=O)c1cc(CN2C[C@H]3CC[C@@H]2CN(S(=O)(=O)N(C)C)C3)cs1 | -12.2
CN(Cc1cncnc1)[C@H]1CN(CC2CC2)[C@@H]2CCCO[C@@H]21 | -5.38
CCOC[C@]12COC[C@H]1CN(Cc1ccc(F)c(F)c1)C2 | -14.9
CNC(=O)c1cc2c(nc1NCC1CC1)CCN(S(C)(=O)=O)CC2 | 55.9
O=C1[C@@H]2CCN(CC3CCOCC3)C[C@@H]2OCCN1c1ccccc1 | -30.7
COc1ccccc1C(=O)Nc1ccc([C@@H](O)[C@H]2COCC(=O)N2)cc1 | 3.39
CN(C)CCO[C@H]1CN(C(=O)c2cscn2)[C@@H]2COC[C@H]12 | 4.36
CC(=O)N1CCCC1c1ccc(Br)cn1 (stereo unspecified) | 61.5
CCc1cccc2cc(CNCCCN3CCOCC3)c(=O)[nH]c12 | 16.5
CC(C)=CCN1CCN(C(=O)COc2ccccc2)[C@H]2CS(=O)(=O)C[C@H]21 | -8.58
C/C(NC(=O)c1ccco1)=C1/C(=O)C[C@@H]2[C@H]1C2(C)C | 0.624

SMILES | Percent Effect [%]
O=C(COCc1ccccc1Cl)N1CCN(c2cnccn2)CC1 | 25.8
COCCN1CCc2cc(C(=O)N(C)C)c(NC(C)C)nc2CC1 | -2.98
CCC1(C)Cc2ccccc2-c2nc(NCCCO)nc(O)c21 (stereo unspecified) | 37.9
CC(O)CN1CCC(CNCc2cccc(C(N)=O)c2)CC1 (stereo unspecified) | 108
NC(=O)c1cc(C2CC2)nc2ccc(F)cc12 | 87.8
CC(C)(C)CCNc1nccc(-c2c[nH][nH]c2=O)n1 | 22.8
Cc1ncc(CN2CCCC2)c2cc(C(=O)c3ccc(Br)cc3)oc12 | -4.91
CCCN1CCN(C(=O)c2ccc3ccccc3n2)[C@H]2CS(=O)(=O)C[C@H]21 | 11.6
Cn1nccc1CCC(=O)N1CCC(c2cnccn2)CC1 | -6.75
Cc1nc2cc(C3CCCCN3C(=O)C3CC3)nn2c(O)c1C (stereo unspecified) | 9.02
CN(C[C@@H]1CCC[C@@H]2CN(c3ncccn3)C[C@@H]21)C1CC1 | 75.8
Cc1oc(C(C)C)cc1C(=O)N1C[C@H]2CC[C@@H]1CN(C(=O)N(C)C)C2 | -5.27
CC(C)CN1C(=O)CO[C@@H]2CN(C(=O)N3CCOCC3)C[C@H]21 | -27.7
CCOC(=O)N1CCN(C(=O)C2CC(=O)N(c3ccccc3Br)C2)CC1 (stereo unspecified) | 50.9
CN(C)c1ccc(C(=O)N2CCN(CC(C)(C)O)CC2)nn1 | -26.8
O=C1CO[C@H]2CN(Cc3ccccc3Br)C[C@@H]2N1 | 5.27
CC(C)c1noc(CN(CCC2CCCCC2)CC(N)=O)n1 | -4.56
COCCN1C(=O)[C@]2(CC[C@@H]3CN(C(=O)NCC(C)C)C[C@@H]32)N=C1C | -6.17
Cc1nc(COC[C@@H]2CC[C@H]3[C@H](CCN3c3ncccn3)O2)cs1 | -28.4
CNc1ncc(CN(C)C(=O)c2cccc(-n3cnnc3)c2)cn1 | -1.45
Cc1csc([C@H]2C[C@@H]3CCN(Cc4cc(C)on4)C[C@H]3O2)n1 | -10.9
Cc1cc2nc(SCC(=O)N3CCCC3)n(C)c(=O)c2[nH]1 | -2.84
CSc1ccc2cc(CN(C)CCc3cn[nH]c3)c(=O)[nH]c2c1 | -13.1

SMILES | Percent Effect [%]
CCN1C[C@H]2CCN(C(=O)C3CCCO3)CC[C@H]2S1(=O)=O (stereo partly specified) | -20.2
CN(Cc1ccccn1)C1CCC[C@@H]2CN(CC3CC3)C[C@H]12 (stereo partly specified) | -21.9
Cn1nccc1CCC(=O)N1CCCC(c2cnccn2)C1 (stereo unspecified) | 54.2
O=C(O)Cn1nc(C2CC2)c2c(-c3cccs3)ccnc21 | 46.3
Cn1cncc1-c1nnc([C@H]2CCN(CC(C)(C)C)C2)o1 | 25.7
Cc1nnc([C@H]2CC[C@@H]3[C@@H](CCN3CC3CCOCC3)O2)o1 | -25.5
COc1cc(N2C[C@@H]3CC[C@H](C2)N(CC2CCC2)C3=O)ncn1 | -4.75
COc1cccc(-c2cc(NCCN(C)C)nc3[nH]ccc23)n1 | 7.82
COc1ccc(C2Nc3ccccc3NC3=C2C(=O)NC3)cc1OC (stereo unspecified) | -7.87
CCN1CCC(N[C@@H]2CC[C@@H]2NC(=O)Cc2csc(C)n2)CC1 | 64.6
O=C(c1ccc(F)cc1)N1C[C@@H]2CN(c3ncccn3)C[C@@H]2C1 | -16.8
Cc1cn2c(=O)c(-c3ccnc(N4CCC[C@@H]4CO)n3)cnc2s1 | 72.5
CC(=O)N1CCN2C(=O)N(Cc3ccc(F)cc3)C[C@H]2C1 | -33.1
CC(C)c1nc(CN(C)C2CCN(CCS(C)(=O)=O)C2)no1 (stereo unspecified) | -22.6
CCCN1C(=O)[C@@H]2[C@@H](CCN2C(=O)COC)N(Cc2cccs2)C1=O | 26.9
Cc1ccccc1-n1cc(CN(C)C[C@@H]2CCCN3CCCC[C@H]23)cn1 | -16.8
O=C(c1ccc(COc2ccc(Cl)cc2)o1)N1N=CCC1(O)C(F)(F)F (stereo unspecified) | 73.2
Cn1ccc(C(=O)NCc2cccc(CN3CCCC3)c2)cc1=O | 56.3
Cn1cc(CN2C[C@@H]3OCCN(CC4CCCC4)[C@@H]3C2)cn1 | -22.6
O=C(c1cc2cc(F)ccc2[nH]1)N1CCC(Nc2cccnn2)CC1 | -12.9
CC1(C)OCC(CNC(=O)c2cnn(-c3cc(Cl)ccc3Cl)c2N)O1 (stereo unspecified) | -5.14
CN(C)C[C@@H]1CCC[C@@H]2CN(c3cccnc3)C[C@@H]21 | -20.9
Cc1cccc(CN2CC[C@H]3OCC[C@@]3(C(=O)N3CCCO3)C2)n1 | 8.33

SMILES | Percent Effect [%]
CCOc1c(Br)cc(/C=C/c2ncc(C(=O)O)s2)cc1OC | -5.74
Cn1nc(C2CCCN2)c2c(C(=O)NCC(F)(F)F)cc(C3CC3)nc21 (stereo unspecified) | 119
N#Cc1cccc(N2CCC(CO)(CCOc3ccccc3)CC2)n1 | 128
O=C(c1ccc(F)cc1)N1C[C@H]2CCC[C@@]2(COCc2ccccn2)C1 | -35.6
CC(O)CN1CCC(CNCc2ccc(C(N)=O)cc2)CC1 (stereo unspecified) | -12.3
NC(=O)C1CCCN1C(=O)c1cc(C2CC2)nc2ccc(F)cc12 (stereo unspecified) | -9.51
CS(=O)(=O)c1ccc(-c2nc(C(=O)N3CCCC3)n3ccccc23)cc1 | 74.1
COC(=O)Nc1ccc(CNc2cncc(-n3cccn3)n2)cc1 | 25.1
CCCn1c(N2CCCC2)nc2c(C)nn(C)c2c1=O | 67
O=C1CC(NCc2cnc(-c3cccs3)nc2)CN1c1ccccc1 (stereo unspecified) | -18.1
CC(C)c1cc(C(F)(F)F)n2nc(CCC(=O)O)nc2n1 | 5.23
Cc1ccnc(NC(=O)c2ccc(Cl)o2)c1 | -6.1
CCCOc1cccc(NS(=O)(=O)c2cc(C(=O)O)cs2)c1 | 40.8
COc1cccc(C(O)CN2CCN(c3cccc(C)c3)CC2)c1 (stereo unspecified) | 0.857
Cc1cc(CN2CC[C@@H]3O[C@@H](c4nnc(C)o4)C[C@H]3C2)no1 | -7.21
Cc1ccc(CC(=O)N2CC[C@@H]3NC(=O)CC[C@@H]32)cc1 | -1.54
OCC1(Cc2cccc(Cl)c2)CCCN(c2ncccn2)C1 (stereo unspecified) | 20.3
CCOC(=O)[C@@H]1[C@@H](c2ccccc2)CN2CCN(C(C)=O)C[C@H]12 | 0.569
CC(C)c1cc(CN2CCC(CC(=O)O)CC2)no1 | 60.1
